MITF TRPM1 inh: reduces MITF-dependent TRPM1 promoter luciferase signal. 330,000 tested, 0.83% active. AID 488899. inhibition, % at 12.5 µM. SK-MEL-5 TRPM1 promoter luciferase, 24 h;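 active = mean inhibition across replicates of 60% or more, whatever share of single replicates reaches that level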
TROY signal inh: TROY signaling inhibition. 360,000 tested, 0.98% active. AID 1347056. inhibition, % at 10 µM. Q293 LMP1-TROYcd NF-kB luciferase reporter, 4 h;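 active = compounds whose plate-normalised and pattern-corrected inhibition of the luciferase reporter signal at the single screening dose is 50% or more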
Shn3 3UTR inh: inhibitors of Schnurri-3 3'UTR reporter in osteoblasts; 360,000 tested, 0.52% active; Clone20 osteoblast Shn3 3'UTR firefly luciferase, 24 h; inhibition, % at 12.5 µM;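 active = mean inhibition of at least 75% with every replicate also reaching 75%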;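 note: 0% = median of neutral control wells and 100% = pilot-screen positive control compound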
Peg3 promoter: reduces Peg3 promoter-driven luciferase expression in HeLa; 360,000 tested, 1.7% active; inhibition, % at 20 µM; HeLa PEG-Prom luciferase reporter, luminescence, overnight; AID 588405;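 active = inhibition of at least 50% at 20 µM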
TWEAK-Fn14 inh: blocks TWEAK-Fn14 interaction in a reporter cell assay; 360,000 tested, 2% active; TWEAK-stimulated Fn14 reporter cells, luciferase luminescence, 8 h; inhibition, % at 10 µM; in the data active = inhibition above about 50%
EBV LMP1 NFkB: Epstein-Barr LMP1 NF-kappaB reporter inhibition. AID 504558. inhibition, % at 12.5 µM. LMP1-induced NF-kappaB luciferase reporter cells, luminescence. 350,000 tested, 0.69% active; in the data active = inhibition above about 41%;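 note: 0% = neutral control wells and 100% = reference inhibitor control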
Numbers without * were called inactive. A selection: hits, their analogues and other compounds. The true share with any hit is near 4.1%.

`Cc1cc(C)n(-c2cc(-n3nc(C)cc3C)ncn2)n1` gave MITF TRPM1 inh -6, TROY signal inh -32, Shn3 3UTR inh 96*, Peg3 promoter -9, TWEAK-Fn14 inh -16 and EBV LMP1 NFkB -7.
For COc1ccc(C(=O)NCCOc2ccccc2)cc1S(=O)(=O)N1CCOCC1 the results were MITF TRPM1 inh -2, TROY signal inh -16, Shn3 3UTR inh -6, Peg3 promoter -4, TWEAK-Fn14 inh 9 and EBV LMP1 NFkB -1.
For O=C(NCCCO)C(=O)NCc1ccncc1 the results were MITF TRPM1 inh 4, TROY signal inh -17, Shn3 3UTR inh -15, Peg3 promoter 2, TWEAK-Fn14 inh 4 and EBV LMP1 NFkB -3.
Screening Oc1ccccc1CNc1ccc(Br)cn1 returned MITF TRPM1 inh -50, TROY signal inh -40, Shn3 3UTR inh -60, Peg3 promoter -268, TWEAK-Fn14 inh 90* and EBV LMP1 NFkB 1.
`O=c1[nH]c(NCc2ccccc2)nc2c1CCC2` gave MITF TRPM1 inh -9, TROY signal inh -7, Shn3 3UTR inh -28, Peg3 promoter 12, TWEAK-Fn14 inh -5 and EBV LMP1 NFkB -12.
Screening Cc1ccc(Cl)c(NC(=O)COC(=O)c2ccccc2C(=O)c2ccc(Cl)c([N+](=O)[O-])c2)c1Cl returned MITF TRPM1 inh 87*, TROY signal inh 65*, Shn3 3UTR inh 56, Peg3 promoter 100*, TWEAK-Fn14 inh 100* and EBV LMP1 NFkB 73*.
`Cc1ccc(OCC(=O)Nc2ccc(O)c(-c3nc4ccccc4o3)c2)cc1` gave MITF TRPM1 inh 42, TROY signal inh 7, Shn3 3UTR inh 34, Peg3 promoter 52*, TWEAK-Fn14 inh -45 and EBV LMP1 NFkB 3.
`C/C(=C/C(=O)Nc1cccc(F)c1)N1CCCC1` gave MITF TRPM1 inh 2, TROY signal inh -2, Shn3 3UTR inh -11, Peg3 promoter 16, TWEAK-Fn14 inh 2 and EBV LMP1 NFkB 2.
O=C(c1cccc(C(F)(F)F)c1)c1c[nH]c(C(=O)NCCCN2CCOCC2)c1 was read as MITF TRPM1 inh 13, TROY signal inh 1, Shn3 3UTR inh 0, Peg3 promoter 19, TWEAK-Fn14 inh -8 and EBV LMP1 NFkB 6.
CC1=CN2C(=N)/C(=C/c3ccco3)C(=O)N=C2S1 was read as MITF TRPM1 inh -56, TROY signal inh 40, Shn3 3UTR inh -117, Peg3 promoter -333, TWEAK-Fn14 inh 81* and EBV LMP1 NFkB -35.
Screening CCN(CC)C(=O)[C@H]1C[C@H](CC(=O)NCC23CC4CC(CC(C4)C2)C3)C(=O)N2CCc3c([nH]c4ccc(Cl)cc34)[C@]12C returned MITF TRPM1 inh 12, TROY signal inh 45, Shn3 3UTR inh 22, Peg3 promoter 59*, TWEAK-Fn14 inh 54* and EBV LMP1 NFkB -6.
Screening O=C(O)c1cc(N/N=C/c2cccc3ccccc23)ccc1Cl returned MITF TRPM1 inh -88, TROY signal inh -19, Shn3 3UTR inh -146, Peg3 promoter -276, TWEAK-Fn14 inh 101* and EBV LMP1 NFkB -45.
Cc1c(Cl)cccc1NC(=S)NCCc1ccc(F)cc1 was read as MITF TRPM1 inh -8, TROY signal inh -2, Shn3 3UTR inh 2, Peg3 promoter 16, TWEAK-Fn14 inh 71* and EBV LMP1 NFkB -9.
Screening COc1ccc(CN2CCC(=O)N(CCO)CC2)cc1OC returned MITF TRPM1 inh 3, TROY signal inh -1, Shn3 3UTR inh -7, Peg3 promoter -1, TWEAK-Fn14 inh -6 and EBV LMP1 NFkB 2.
Cn1nc(-c2ccc(N3CCOCC3)c(NS(=O)(=O)c3ccc(Cl)cc3)c2)c2ccccc2c1=O was read as MITF TRPM1 inh 18, Shn3 3UTR inh -59, Peg3 promoter 24, TWEAK-Fn14 inh 61* and EBV LMP1 NFkB 4.
For CCCCNC(=O)Cc1cc(=O)[nH]c(=O)[nH]1 the results were MITF TRPM1 inh 15, TROY signal inh -5, Shn3 3UTR inh -4, Peg3 promoter 3, TWEAK-Fn14 inh 2 and EBV LMP1 NFkB -1.
O=C(NCC1CCN(Cc2ccc(F)cc2)CC1)C1CCCN(c2ncnc3c2nc2n3CCCCC2)C1 (stereo unspecified) was read as MITF TRPM1 inh 0, TROY signal inh 23, Shn3 3UTR inh 19, Peg3 promoter 22, TWEAK-Fn14 inh 8 and EBV LMP1 NFkB 10.
Screening Cc1cc(C(F)(F)F)cc(NNC(=O)NC(=O)c2c(F)cccc2Cl)n1 returned MITF TRPM1 inh -4, TROY signal inh -4, Shn3 3UTR inh 6, Peg3 promoter 13, TWEAK-Fn14 inh -26 and EBV LMP1 NFkB 0.
For C#CCn1c(=NC(=O)c2ccc(S(=O)(=O)N3CCc4ccccc4C3)cc2)sc2cc(S(N)(=O)=O)ccc21 the results were MITF TRPM1 inh 90*, TROY signal inh 7, Shn3 3UTR inh 97*, Peg3 promoter 103*, TWEAK-Fn14 inh 10 and EBV LMP1 NFkB 12.
CC1CCCN(C(=O)C2(NC(=O)Nc3cccc(F)c3)CCCCC2)C1 (stereo unspecified) was read as MITF TRPM1 inh 17, TROY signal inh 9, Shn3 3UTR inh -12, Peg3 promoter 13, TWEAK-Fn14 inh -1 and EBV LMP1 NFkB -4.
`O=C(NCCc1nnc2ccc(N3CCCC3)nn12)c1ccccc1` gave MITF TRPM1 inh 9, TROY signal inh -6, Shn3 3UTR inh -26, Peg3 promoter 16, TWEAK-Fn14 inh 0 and EBV LMP1 NFkB -3.
For N#CCC(=O)N1CC2(CC(c3cccc(NC(=O)COc4ccc(Cl)cc4)c3)=NO2)C[C@@H]1C(N)=O (stereo partly specified) the results were MITF TRPM1 inh -5, TROY signal inh 12, Shn3 3UTR inh -17, Peg3 promoter -4, TWEAK-Fn14 inh -3 and EBV LMP1 NFkB -2.
COc1ccc(-c2noc3c2-c2nc(-c4ccc(Br)cc4)sc2CC3)cc1 was read as MITF TRPM1 inh 1, TROY signal inh 0, Shn3 3UTR inh 9, Peg3 promoter -9, TWEAK-Fn14 inh 7 and EBV LMP1 NFkB -15.
Screening O=C1C(=O)c2c(ccc3ccccc23)-c2ccccc21 returned MITF TRPM1 inh 98*, TROY signal inh 43, Shn3 3UTR inh 96*, Peg3 promoter 102*, TWEAK-Fn14 inh 101* and EBV LMP1 NFkB 59*.
`Cc1cc(N2CCN(C)CC2)ccc1NC(=O)c1ccc(-c2ccc(Cl)cc2)o1` gave MITF TRPM1 inh -2, TROY signal inh 80*, Shn3 3UTR inh 31, Peg3 promoter 90*, TWEAK-Fn14 inh 94* and EBV LMP1 NFkB -1.
CCN(Cc1ccc2c(c1)OCO2)C(=O)CSc1nc(C)nc2sc(C)c(C)c12 was read as MITF TRPM1 inh -7, TROY signal inh 57*, Shn3 3UTR inh 0, Peg3 promoter 38, TWEAK-Fn14 inh 13 and EBV LMP1 NFkB -1.
Screening Cc1ccc(-n2ncc3c(NCCCN4CCOCC4)ncnc32)c(C)c1 returned MITF TRPM1 inh -1, TROY signal inh 8, Shn3 3UTR inh 3, Peg3 promoter 20, TWEAK-Fn14 inh -21 and EBV LMP1 NFkB 12.

Bioassay records: PubChem BioAssay, several laboratories
